# Pf growth 48h – inhibits P. falciparum growth in the first generation, 48 h. actives 5.9% (n = 310,000). P. falciparum luciferase growth in erythrocytes, 48 h. Potency, µM (titrated, usually from 28.7 µM), inactives show at the highest dose activity change, negative = inhibition, most hits filed as inhibitors; note: potency is the fitted concentration of half-maximal effect; % is set by controls: 0 for no effect and ±100 for the full control effect
#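 Firefly luciferase activity from engineered P. falciparum reports growth; inhibitors lower the luminescent signal. Cultures contained 2% hematocrit erythrocytes at 0.1% final parasitemia.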
# Pf growth 96h – inhibits malaria parasite growth, 96 h. P. falciparum luciferase reporter growth, 96 h. Potency, µM (series often up to 28.7 µM), without a hit: at the highest dose activity change, negative = inhibition, actives largely listed as inhibitors. actives 6.9% (n = 320,000). AID 504834; note: potency is the fitted concentration of half-maximal effect; % is set by controls: 0 for no effect and ±100 for the full control effect
#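 96 h incubation, 37 C, 5% CO2, of luciferase-reporter P. falciparum-infected RBCs (2% hematocrit, 0.05% parasitemia final) with test compounds; endpoint luminescence.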
# Lassa entry inh – inhibitors of Lassa virus binding or cell entry; Lassa virus pseudotype entry inhibition, cell reporter; Potency, µM (top dose mostly 37.9 µM), for the others: at the top dose activity change, negative = inhibition, actives largely listed as inhibitors; actives 1.2% (n = 300,000); AID 540256; calls by dose curve; tested in HEK293 cells; note: potency is the fitted concentration of half-maximal effect; % is set by controls: 0 for no effect and ±100 for the full control effect; nearly all actives have a fitted effect of over 50% in size
# CHX counter – affects cycloheximide protein synthesis inhibition readout, counter-screen | cell reporter, cycloheximide protein synthesis inhibition counterscreen | max response, % | actives 12% (n = 300,000) | AID 2314; in the data active = max response mostly above about 13%, no sharp cut-off; inactive = mostly below about 14%; note: read at 38.3 µM for the half of the compounds with a filed dose; 0% is about no effect
# Shiga inhibitor – blocks Shiga toxin action in Vero cells | actives 9.2% (n = 290,000) | Vero cells, Shiga toxin protein synthesis inhibition reporter | inhibition, % at 38.7 µM; in the data active = inhibition mostly above about 28%, no sharp cut-off; inactive = mostly below about 43%; note: 0% is about no effect
# Marburg entry inh – blocks Marburg virus binding to or entry into cells; Potency, µM (doses to about 37.8 µM), for the others: at the highest dose activity change, negative = inhibition, actives largely listed as inhibitors; Marburg virus pseudotyped entry inhibition, cell reporter; AID 540276; actives 1.8% (n = 300,000); calls by dose curve; tested in HEK293 cells; note: potency is the fitted concentration of half-maximal effect; % is set by controls: 0 for no effect and ±100 for the full control effect
# Numbers without * were called inactive; ? = inconclusive; . = no result given; [ ] = remark or other dose. Only some compounds are listed: those with a hit (about 19% of all), similar ones and a draw of the others. Unless noted, calls come from the whole dose curve; as a rule, active = well fitted inhibition curve with a large enough effect; inconclusive = small, poorly fitted or top-dose-only effect, or another doubt; inactive = no such curve, though single readings can be large or run the other way.
SMILES,Pf growth 48h,Pf growth 96h,Lassa entry inh,CHX counter,Shiga inhibitor,Marburg entry inh
Cc1ccc(S(=O)(=O)N2CCC(C(=O)N3CC(C)OC(C)C3)CC2)cc1 (configuration not stated),-3.6%,?,5.7%,0.8,-13.3,10.5%
Cc1nc(N2CCOCC2)c2cc(-c3ccccc3)sc2n1,.,?,?,14.1*,8.8,?
COc1ccc(C2C(C(=O)c3sc(C)nc3C)=C(O)C(=O)N2CCN(C)C)cc1OC (configuration not stated),13.3%,.,2.6%,0.7,12.4,15.0%
Cc1c(N=C/C=C2\N(C)c3ccccc3C2(C)C)c(=O)n(-c2ccccc2)n1C,6.2%,4.15µM*,-14.1%,-1.4,-5.3,?
CC[n+]1c(SC)ccc2cc(OC)ccc21,0.738µM*,-2.2%,8.5%,-1.8,-9.0,?
COc1ccc(-c2n(-c3ccccn3)c3ccccc3[n+]2-c2ccccn2)cc1,10.4µM*,4.15µM*,.,4.4,22.2,.
CSc1nc(C)c(CCOC(=O)c2cccc(Cl)c2)c(=O)[nH]1,?,-20.5%,-1.6%,-4.4,-1.4,-5.6%
CCCCn1c(N)c(N(CCOC)C(=O)c2cccc(S(=O)(=O)N(C)c3ccc(C)cc3)c2)c(=O)[nH]c1=O,6.57µM*,9.28µM*,-2.2%[46.1 µM],.,.,-15.7%
O=C1c2ccccc2C(=O)N1CSc1nnc2c3ccccc3n(CCc3ccccc3)c2n1,10.6%,.,4.2%,-2.5,-16.7,27.0%
COc1cccc(CNC(=O)CC2C(=O)NCCN2Cc2ccoc2)c1OC (configuration not stated),?,11.7µM*,-9.5%[46.1 µM],-2.2,-12.0,?
Cc1cc(C(=O)N(C)C)sc1-c1ccccc1,266.9%,271.3%,?,63.3*,71.2*,?
O=[As]O[As]=O (configuration not stated),1.9µM*,1.9µM*,.,.,.,.
COc1ccc(NC(=O)CSc2nnc(-c3cc(C)[nH]n3)n2N)cc1OC,14.5%,5.1%,.,-2.2,2.7,.
Cc1ccc(NC(=O)CSc2nc(C)c(C)c(C)n2)c([N+](=O)[O-])c1,-1.9%,10.5%,0.6%,2.9,-10.6,?
CCN(CC)CCNC(=O)CCc1c(C)nc2c(c(C)nn2-c2ccc(C)c(C)c2)c1C,13.1µM*,23.4%,.,-3.4,-5.4,.
Cc1nn(C)c(C)c1NC(=O)COc1ccc(Cl)cc1,-0.7%,2.0%,.,.,.,.
O=C(Cn1cc2c(n1)CCCC2)NCCCN1CCCC1,.,-10.8%,.,5.6,17.3,.
Cn1cccc1/C=C(\C#N)c1ccccc1,12.1%,-16.8%,.,8.8,23.1,.
Cc1cccc(NC(=O)c2ccc(S(=O)(=O)N(C)C)cc2)c1,30.1%,7.3%,.,15.8*,41.1,.
COC(=O)CCC(=O)Nc1ccc(N=Nc2ccccc2)cc1,56.3%,63.1%,?,39.0*,64.1*,-11.2%[46.1 µM]
CCN1CCN(C(=O)c2cc3cc(Cl)ccc3[nH]2)CC1,?,?,16.1%[46.1 µM],1.3,24.9,2.8%[46.1 µM]
CC(=O)c1sc(NC(=O)c2ccc(Cl)cc2)nc1C,-18.6%,56.0%,.,29.9*,71.0*,.
COc1ccc(-c2cc3cccc(OC)c3oc2=O)cc1,87.8%,?,.,27.7*,63.8*,.
Cc1ccc(N(C(=O)c2snc(C(N)=O)c2N)C(C(=O)NCc2ccccc2)c2ccncc2)c(C)c1 (configuration not stated),?,15.6%,-17.7%[46.1 µM],1.2,-16.1,?
CC12CC[C@H]3[C@@H](CCC4(O)C[C@H](O)CCC34/C=N/NC(=O)c3ccccc3[N+](=O)[O-])C1(O)CCC2C1=CC(=O)OC1 (some centres not stated),-1.7%,42.0%,?,-1.8,-22.6,?
O=C(NCc1cccs1)C(=O)NCC(c1ccco1)N1CCN(c2ccc(F)cc2)CC1 (configuration not stated),?,?,?,-1.6,1.9,?
COc1cccc(CN(C(=O)Cc2c[nH]c3ccccc23)C(C(=O)NC2CCCCC2)c2ccc(C)o2)c1 (configuration not stated),13.1µM*,?,?,8.2,8.9,?
Cc1ccc(C(C)C)c(OCC(=O)NCC(c2cccs2)N2CCOCC2)c1 (configuration not stated),13.1µM*,10.4µM*,?,.,.,?
CCCCCc1c(C)nc(N2CCc3ccccc32)[nH]c1=O,9.28µM*,-17.3%,0.0%,-1.8,7.6,5.2%

# High-throughput results as filed in PubChem BioAssay.
